FLuc inh = inhibitors of firefly (Photinus pyralis) luciferase; Potency, µM (top dose mostly 115 µM), most hits filed as inhibitors; P08659; 76,000 tested, 2.5% active; purified P. pyralis luciferase, luminescence, biochemical; further: nearly all actives have a fitted effect of over 65% in size
Target sequence (P08659 whole entry, looked up): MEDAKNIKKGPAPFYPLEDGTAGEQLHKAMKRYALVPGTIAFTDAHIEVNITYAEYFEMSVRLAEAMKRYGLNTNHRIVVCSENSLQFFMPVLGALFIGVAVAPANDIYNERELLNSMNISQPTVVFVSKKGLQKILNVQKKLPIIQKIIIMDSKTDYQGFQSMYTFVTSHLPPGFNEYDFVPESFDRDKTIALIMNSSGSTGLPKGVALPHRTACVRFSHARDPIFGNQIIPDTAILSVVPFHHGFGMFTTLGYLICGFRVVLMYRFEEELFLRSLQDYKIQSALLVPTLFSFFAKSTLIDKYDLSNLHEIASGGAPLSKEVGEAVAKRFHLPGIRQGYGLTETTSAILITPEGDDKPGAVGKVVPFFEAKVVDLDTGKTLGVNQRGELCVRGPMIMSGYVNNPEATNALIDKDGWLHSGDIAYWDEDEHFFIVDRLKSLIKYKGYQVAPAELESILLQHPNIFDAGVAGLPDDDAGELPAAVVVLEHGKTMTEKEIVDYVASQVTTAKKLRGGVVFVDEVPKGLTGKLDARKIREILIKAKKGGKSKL
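Luminescence read by CCD imaging after purified firefly luciferase (10nM final) was added to substrate buffer holding 10uM D-luciferin and 10uM ATP, pH 7.5, pre-dosed with compound.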
3T3 cytotox = kills NIH 3T3 cells | NIH 3T3 viability, CellTiter-Glo ATP luminescence, 48-72 h | Potency, µM (series often up to 96.7 µM), without a hit: at the top dose activity change, negative = cytotoxicity, most hits filed as inhibitors | 94,000 tested, 4.3% active; further: nearly all actives have a fitted effect of over 55% in size
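Luminescent ATP readout (CellTiter-Glo, 10 min RT) after 48 or 72 hr compound exposure of NIH 3T3 cells seeded at 400 cells/well in 1536-well format; quantitative HTS.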
GPT2 inhibitor = blocks human glutamate pyruvate transaminase 2; Q8TD30; Recombinant GPT2, coupled pyruvate oxidase/HRP Amplex Red fluorescence; Potency, µM (top dose mostly 57.7 µM), without a hit: at the highest dose activity change, negative = inhibition, hits mostly inhibitors; 100,000 tested, 0.25% active; AID 1671188; further: nearly all actives have a fitted effect of over 60% in size
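Recombinant GPT2 (10ng/uL) with 250uM a-KG and 2mM L-alanine, 30 min at room temperature, in HEPES pH 7.5 buffer. Pyruvate detected by pyruvate oxidase/HRP/Amplex Red fluorescence after 30 min in the dark; AOA (50uM) as positive control.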
HEK cytotox = kills HEK 293 cells | Potency, µM (doses to about 115 µM), inactives show top-dose activity change, negative = cytotoxicity, hits mostly inhibitors | 94,000 tested, 6.6% active | HEK 293 viability, ATP luminescence (CellTiter-Glo), 48-72 h; further: nearly all actives have a fitted effect of over 60% in size
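Read-out: CellTiter-Glo ATP luminescence. Cells: HEK 293, 250 cells/well. Exposure: 48 or 72 hr, 37 degree Celsius.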
hNpr1 antagonist = human Npr1 receptor antagonism. P16066. Potency, µM (highest dose often 46.3 µM), inactives show at the highest dose activity change, negative = inhibition, actives largely listed as inhibitors. HEK293 hNpr1 GloSensor cGMP, ANP-stimulated luminescence. 76,000 tested, 1.6% active; calls by dose curve; further: nearly all actives have a fitted effect of over 60% in size
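Compound pre-incubated 30 min at room temperature on GloSensor-loaded HEK293 cells stably carrying hNpr1 and the pGS-40F cGMP biosensor. Stimulation uses hNppA at 0.1 nM final; luminescence is taken at baseline and 20 min post-agonist.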
Active calls of the source: *; i = inactive; ? = inconclusive; . = no result shown; ! = a repeat was not active; [ ] = dose if it differs, or a comment. Most compounds without a hit are left out; they make up all but 10% or so of the library. Unless noted, the call rests on the fitted dose curve; in most records, active means well fitted curve in the direction sought with a large enough effect; inconclusive means small, poorly fitted or top-dose-only effect, or another doubt; inactive means no such curve, though single readings can be large; an effect the other way counts as inactive or inconclusive. On the % scale 0 is the no-effect control and ±100 the full control effect; potency means the concentration at half of the fitted maximal effect.

SMILES	FLuc inh	3T3 cytotox	GPT2 inhibitor	HEK cytotox	hNpr1 antagonist
Cc1nn(-c2ccc(F)cc2)c(Oc2ccc(F)cc2F)c1CCC(=O)N(C)C(C)C	i	?	-5%	40µM*	-18%
CC(=O)N1CCC2(CC1)OC(=O)N(Cc1ccccc1F)C2(C)c1ccccc1 (stereo not given)	i	35µM*	-3%[88.5 µM]	-3%[172 µM]	-2%[70.6 µM]
CC(C)CNC(=O)C(NC(=O)c1ccccc1)C1CCN(C(=O)c2ccccc2)CC1 (stereo not given)	i	-6%	i	i	-1%
CC(C)(C)c1cc(C[C@@H]2C[C@H](NCc3ccccn3)C2(C)C)no1	i	50µM*	i	50µM*	?
O=C(NCc1ccc(C(F)(F)F)cc1)[C@@H]1Cc2nc[nH]c2CN1Cc1ccccn1	i	?	i	-27%[172 µM]	1%[70.6 µM]
CCOCCNC(=O)c1ccc2nnc(C3CCOCC3)n2c1	.	-39%[138 µM]	.	5%[172 µM]	.
O=C1CC2(CCN(Cc3cccs3)CC2)Oc2cc(Cl)ccc21	16µM*!	?	i	?	0%
O=C1NC(=NC2CCCC2)C2(CCCN(Cc3ccsc3)C2)N1c1cccnc1 (stereo not given)	.	28µM*	i	3%	.
CO[C@H]1C(=O)N(C(C)C)[C@H]1C1CCN(Cc2cn[nH]c2-c2ccccc2)CC1	.	-26%	i	-10%	.
Cn1cccc1CN1CCn2c(nnc2-c2ccccc2)C1	i	?	-1%[88.5 µM]	-30%[172 µM]	0%[70.6 µM]
C=CCO[C@@H]1CCN2C(=O)c3cc(-c4ccc(F)cc4F)ccc3NC(=O)[C@H]12	i	-13%[174 µM]	1%[88.5 µM]	112µM*	-1%[70.6 µM]
COC(=O)N[C@H](C(=O)N1[C@@H]2CC[C@@H](C2)[C@H]1c1nc2ccc(-c3ccc4c(c3)C(F)(F)c3cc(-c5cnc([C@@H]6CCC7(CC7)N6C(=O)[C@@H](NC(=O)OC)C(C)C)[nH]5)ccc3-4)cc2[nH]1)C(C)C	.	.	4%[27.3 µM]	.	.
Cc1nc2n(c1C(=O)Nc1cc(-c3ccc(F)cc3)[nH]n1)CCC(Nc1ccc(F)cc1)C2 (stereo not given)	?	32µM*	-2%	?	-18%
O=C(CNC(=O)c1cccc(-c2ccc(C(F)(F)F)cc2)c1)NC1CCCC1	.	?	1%	?	.
CNC(=O)N1CCCC1c1nc(C2CN(S(=O)(=O)c3c(C)noc3C)C2)no1 (stereo not given)	.	-17%	-21%	3%	.
Fc1ccccc1-c1nnc([C@H]2CCN(Cc3cccc(OC(F)(F)F)c3)C2)o1	i	?	-2%[88.5 µM]	112µM*	-1%[70.6 µM]
Cn1nccc1C(=O)N1CCC(Oc2ccccc2)C1 (stereo not given)	i	-9%	-21%	1%	4%
Cc1noc2c(NC3CCN(C)CC3)cc(-c3ccccc3)nc12	i	?	-13%[88.5 µM]	100µM*	1%[70.6 µM]
COc1cccc(N2CCN(C(=O)c3noc(-c4ccc(C)cc4)n3)CC2)c1	20µM*	-20%	i	?	-8%
Cc1ncc2n1C(=O)N(C1CCN(Cc3ccc(OC(F)(F)F)cc3)CC1)C2	i	?	i	14µM*	?
O=C(N[C@H]1CO[C@H]2[C@@H]1OC[C@H]2OCc1ccccc1)c1ccc(C(F)(F)F)cc1	?	-29%[174 µM]	-22%[88.5 µM]	79µM*	?
CC1=C[C@@H](CNS(=O)(=O)c2ccccc2)[C@H](C(C)C)C[C@H]1Cc1nnc(-c2ccncc2)o1	i	20µM*	0%	25µM*	?
O=C(CCc1ccnc(N2CCCC2)c1)NCc1cccc(Cl)c1	i	3%	i	3%	-4%
CSc1ccc(-c2cccc(C(=O)NCCNC(=O)c3ccc(C)cc3)c2)cc1	.	?	-8%	?	.
Cc1cnc(C2CC2)n1CC1CCN(C(=O)Cc2ccccc2)CC1	i	1%	-4%	-6%	-3%
SMILES	FLuc inh	3T3 cytotox	GPT2 inhibitor	HEK cytotox	hNpr1 antagonist
c1cc(-c2cc(-c3cn[nH]c3)c3cncn3c2)cc(N2CCOCC2)c1	i	25µM*	-7%[88.5 µM]	?	-23%[70.6 µM]
COCCNC(=O)c1nc2c(o1)CCN(Cc1cccc(F)c1F)CC2	i	?	-21%[88.5 µM]	-45%[172 µM]	0%[70.6 µM]
COc1ccc(CN2CCNc3cc(-c4ccccc4)ncc3C2)cc1O	i	?	-16%[88.5 µM]	89µM*	-16%[70.6 µM]
O=C(c1ccccc1)N1CCc2nc(-c3ccccc3)nc(-c3ccc(Cl)cc3)c2C1	i	?	-3%	?	0%
Cc1ccc(OCC(=O)NCCC2CCN(C(=O)Nc3cc(F)cc(F)c3)CC2)cc1	i	?	-3%	?	0%
COc1ccc(OCC2(C)COc3ccc(C(=O)NCc4ccc(F)cc4)cc3N2)cc1 (stereo not given)	i	28µM*	2%[88.5 µM]	28µM*	-30%[70.6 µM]
CCOCCOC1CCN(S(=O)(=O)c2c(C)noc2C)CC1	i	4%	i	-3%	0%
Cc1ccc(C(=O)N2CCN(c3nccc(Nc4ccccc4F)n3)CC2)cc1	.	?	i	45µM*!	.
Cc1cnc(-c2ccncc2)n1CC1CN(Cc2cccnc2)C1	.	-13%	-2%	-3%	.
CNC(=O)c1cccc(-c2cnc(Nc3cccnc3)c3c2CCO3)c1	25µM*	?	i	?	-2%[70.6 µM]
Fc1ccccc1-c1cc2c(ccn2Cc2ccncc2)c(N2CCOCC2)n1	i	35µM*	-4%[88.5 µM]	89µM*	-1%[70.6 µM]
CC(=O)NC[C@@H]1C=C(C)[C@H](Cc2nc3ccc(F)cc3[nH]2)C[C@H]1C(C)C	i	79µM*	2%[88.5 µM]	45µM*	-15%[70.6 µM]
CCC[C@H]1CN(C(=O)c2cccc(N3CCOCC3)c2)C[C@@H]1N	i	-22%	?	-6%	2%
O=C(c1ccc(Oc2ccccc2)cc1)N1CCNc2cnc(Nc3cccnc3)nc2C1	?	?	-17%	?	?
Cn1cc(C2=C(c3ccc(Cl)cc3Cl)C(=O)NC2=O)c2ccccc21	.	.	-1%	.	.
O=C(C1CCN([S+](=O)([O-])c2cccc(C(F)(F)F)c2)CC1)N1CCCC(c2nc3ncccc3[nH]2)C1 (stereo not given)	.	?	4%	?	.
CC1=C[C@@H](CNS(=O)(=O)c2ccc(C)cc2)[C@H](C(C)C)C[C@H]1CC(=O)N(C)Cc1cccnc1	i	11µM*	-5%	45µM*	-19%
CCc1nc2c(c(-c3ccc(O)cc3)n1)CN(C(=O)Cc1ccc(F)cc1)CC2	.	?	0%	-2%	.
CC1=C[C@@H](CN2CCN(c3ncccn3)CC2)[C@H](C(C)C)C[C@H]1Cc1nnc(Cc2c[nH]c3ccccc23)o1	i	?	4%	45µM*	0%
c1ccc2sc([C@H]3CCN(C4CCC4)C3)nc2c1	1.6µM*	-13%[230 µM]	i	?	22µM*
O=C(Nc1ccccc1)N[C@H]1CO[C@H]2[C@@H]1OC[C@H]2OC(=O)Nc1ccc(Oc2ccccc2)cc1	?	?	0%	?	7.9µM*
